Where “and” joins values, the source holds several entries; their conditions need not be identical. Identical values can stand only once. Records with an inconclusive call do not appear. Some structures have more than one record in an assay (separate samples or runs), and their calls can disagree. Calls of active or inactive are those of the source. Calls come from the whole dose curve.
These compounds were tested against Cytochrome P450 1A2 (Homo sapiens) (UniProt P05177) (assay: p450-cyp1a2 (AID 410;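 for activity change, negative = inhibition: -100% = full effect of reference inhibitor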)). Conditions: recombinant CYP1A2, luciferin-ME demethylation, luminescence; series mostly up to 25.6 µM; activity change, negative = inhibition: at the top concentration.
Protocol: The P450 gene superfamily is involved in metabolism and the clearance of xenobiotics. This assay used human CYP1A2 to measure the demethylation of luciferin 6' methyl ether (Luciferin-ME; Promega-Glo) to luciferin. The luciferin is then measured by luminescence after the addition of a luciferase detection regeant. Luciferin-ME concentration in the assay was equal to its Km for CYP1A2.
NCGC Assay Protocol Summary:
Two uL of enzyme and substrate mix (final concentrations: 20nM CYP1A2, 100uM Luciferin-ME, 100mM KPO4) were dispensed into a white, solid bottom 1536-well microtiter plate. 23nL of compound was transferred by a pin tool. The plate was incubated at room temperature for 10 min. Two uL of an NADPH regeneration solution (Promega supplied reagent) was dispensed and the reaction was allowed to continue for 60 min at room temperature. Then the reaction was stopped by reconstituted detection reagent. After another 20 min of incubation the plate was read on the ViewLux (Perkin Elmer) at 60 sec exposure and 2x2 binning. This protocol was carried out with Promega-Glo reagents and further information can be found at http://www.promega.com/tbs/tb325/tb325.pdf. Data were normalized to the to AC100 inhibition (57 uM furafylline).
Potency is the fitted concentration of half-maximal effect.

Chain of Cytochrome P450 1A2 (Homo sapiens) (P05177 whole entry, looked up): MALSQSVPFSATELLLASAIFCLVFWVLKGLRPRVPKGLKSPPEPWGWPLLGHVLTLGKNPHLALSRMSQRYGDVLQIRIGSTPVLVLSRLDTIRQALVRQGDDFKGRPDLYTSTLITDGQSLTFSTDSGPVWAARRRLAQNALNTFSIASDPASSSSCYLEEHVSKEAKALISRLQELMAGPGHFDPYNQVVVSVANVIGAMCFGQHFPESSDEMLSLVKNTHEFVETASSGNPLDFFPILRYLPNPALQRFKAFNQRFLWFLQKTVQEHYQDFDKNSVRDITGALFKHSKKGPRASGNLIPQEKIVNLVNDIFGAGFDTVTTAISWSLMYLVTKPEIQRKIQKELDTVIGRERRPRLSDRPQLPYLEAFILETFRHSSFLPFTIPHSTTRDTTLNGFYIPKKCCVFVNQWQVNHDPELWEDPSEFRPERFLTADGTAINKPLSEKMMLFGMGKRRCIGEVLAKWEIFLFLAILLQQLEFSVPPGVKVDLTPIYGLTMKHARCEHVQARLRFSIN

Row | Structure (SMILES) | Potency | activity change, negative = inhibition
1 | CNC[C@H](O)c1ccc(O)cc1 | inactive | 
2 | C=C1[C@@H]2C[C@@]3([C@H]1O)[C@H]1C[C@@H]4[C@@]5(C)CC[C@H](O)[C@]4([C@H]1N(CC)C5)[C@H]3C[C@H]2O |  | -12.3% (inactive)
3 | CN1CC[C@@]2(CCCN(C(=O)c3ccco3)C2)C1 |  | 8% [at 57 µM] (inactive)
4 | c1ccc(CN2CCCC3(CCNCC3)C2)cc1 |  | -1.5% [at 57 µM] (inactive)
5 | c1csc(CN2CCC3(CCNCC3)CC2)n1 |  | 2.3% [at 57 µM] (inactive)
6 | C=C1C/C(=C\C)C(=O)O[C@@H]2CCN3CC=C(COC(=O)[C@@]1(C)O)[C@H]23 |  | -3.7% (inactive)
7 | Clc1ccc([C@@H](OCCN2CCCCC2)c2ccccc2)cc1 | 12.6 µM (active) | 
8 | COCC(=O)N1CCC2(CCCN(Cc3ccncc3)C2)CC1 |  | -9.3% [at 57 µM] (inactive)
9 | CC(C)c1ccc(C(c2c(O)c3ccccc3oc2=O)c2c(O)c3ccccc3oc2=O)cc1 |  | -18.8% [at 2.29 µM] (inactive)
10 | NC[C@H](O)c1ccc(O)cc1 | inactive | 
11 | C[C@H]1CC[C@@]2(NC1)O[C@@H]1C[C@H]3[C@@H]4CC=C5C[C@@H](O)CC[C@]5(C)[C@@H]4CC[C@]3(C)[C@@H]1[C@@H]2C |  | -7.7% (inactive)
12 | CS(=N)(=O)CC[C@@H](N)C(=O)O (stereo not given in full) | inactive | 
13 | CC[C@@]1(c2ccc(N)cc2)CCC(=O)NC1=O | inactive | 
14 | c1ccc(CN2CC[C@@]3(CCCNC3)C2)cc1 |  | -5.1% [at 57 µM] (inactive)
15 | CN1[C@@H]2CCC[C@H]1CC(=O)C2 |  | -13.3% (inactive)
16 | O=C(Oc1ccccc1)N1CCC[C@@]2(CCN(C(c3ccccc3)c3ccccc3)C2)C1 | 25.1 µM (active) | 
17 | CC(C)[C@@]1(NC(=O)[C@@H]2C[C@H]3c4cccc5[nH]cc(c45)C[C@@H]3N(C)C2)O[C@]2(O)[C@H]3CCCN3C(=O)[C@H](Cc3ccccc3)N2C1=O |  | -7.1% (inactive)
18 | C(#CCN1CCCC1)CN1CCCC1 |  | 1.9% (inactive)
19 | CC(C)CN1CCC2(CC1)CCN(S(C)(=O)=O)CC2 |  | -17.4% [at 57 µM] (inactive)
20 | Cc1nnc2ccc(-c3cccc(C(F)(F)F)c3)nn12 | 0.0794 µM (active) | 

Row | Structure (SMILES) | Potency | activity change, negative = inhibition
21 | Clc1ccccc1-c1cncnc1NCCc1cnc[nH]1 | 1.58 µM (active) | 
22 | C=C1[C@@H]2CC[C@H]3[C@@]4(C)C[C@@H](O[C@@H]5O[C@H](CO)[C@H](OS(=O)(=O)O)[C@@H](OS(=O)(=O)O)[C@@H]5OC(=O)CC(C)C)C[C@@H](C(=O)O)[C@H]4CC[C@@]3(C2)[C@H]1O |  | -10.2% (inactive)
23 | COc1ccc(C(=O)OC2C[C@H]3CC[C@@H](C2)N3C)cc1OC (stereo not given in full) |  | -6.6% (inactive)
24 | c1cc(CN2CC3(CCNCC3)C2)ccn1 |  | -9.4% [at 57 µM] (inactive)
25 | CC(C)CN1CCC2(CC1)CCN(C(=O)Oc1ccccc1)CC2 |  | 14.7% [at 57 µM] (inactive)
26 | O=C(OC1CCN(CCCl)CC1)C(c1ccccc1)c1ccccc1 | 12.6 µM (active) | 
27 | CC1=C2[C@@H]3OC(=O)[C@@H](C)[C@@H]3CC[C@]2(C)C=CC1=O | 10 µM (active) | 
28 | CC(=O)OCC(=O)[C@@H]1CC[C@H]2[C@H]3CC[C@H]4C[C@@H](O)CC[C@]4(C)[C@@H]3C(=O)C[C@@]12C |  | -3.6% (inactive)
29 | COc1ccc2c(c1OC)C(=O)O[C@H]2[C@H]1c2cc3c(cc2CCN1C)OCO3 | 25.1 µM (active) and inactive and 31.6 µM (active) | 
30 | COc1ccc(OC)c([C@H](O)[C@H](C)N)c1 | inactive | 
31 | CN(C)C(=O)Oc1cc(OC(=O)N(C)C)cc([C@@H](O)CNC(C)(C)C)c1 |  | -3% (inactive)
32 | CC(=O)N[C@@H]1CCSC1=O |  | -5.5% (inactive)
33 | c1ccc(N2CCCC3(CCNCC3)C2)cc1 |  | -16.7% [at 57 µM] (inactive)
34 | c1csc(CN2CC[C@@]3(CCCNC3)C2)n1 |  | -12.5% [at 57 µM] (inactive)
35 | CCN1C[C@@]2(COC)CC[C@H](O)[C@@]34[C@@H]2C[C@@H]([C@@H]13)[C@]1(O)C[C@@H](OC)C2C[C@H]4[C@H]1[C@H]2OC(C)=O |  | -7.6% (inactive)
36 | COc1ccc(NC(=O)N2CC[C@@]3(CCCN(C(=O)Oc4ccccc4)C3)C2)cc1 |  | -7.1% [at 57 µM] (inactive)
37 | c1ccc(N2CC[C@@]3(CCCNC3)C2)cc1 | 39.8 µM (active) | 
38 | c1cc(N2CCCC3(CCNCC3)C2)ccn1 |  | -4.6% [at 57 µM] (inactive)
39 | CC[C@H]1CN2CC[C@@H]1C[C@H]2[C@@H](O)c1ccnc2ccc(OC)cc12 |  | -5.1% (inactive)
40 | COc1ccc(C[C@H]2c3cc(OC)c(OC)cc3CCN2C)cc1OC |  | -15.9% (inactive)

Reference: PubChem BioAssay (NCATS)
